# Laboratory results as given in PubChem BioAssay (NCATS).
# Records with an inconclusive call do not appear. A call without a number means that no potency is given here. Values without a mark were called inactive. The source made the active and inactive calls. The call rests on the fitted dose curve; in most records, active means well fitted curve in the direction sought with a large enough effect; inconclusive means small, poorly fitted or top-dose-only effect, or another doubt; inactive means no such curve, though single readings can be large; an effect the other way counts as inactive or inconclusive.
# Key:
# [1] = biological target: N-terminal Xaa-Pro-Lys N-methyltransferase 1 (Homo sapiens) (UniProt Q9BV86); assay: qHTS Assay for Inhibitors of N-terminal methyltransferase 1 (NTMT1): LOPAC validation of the NTMT1 SAHH-coupled ThioGlo3 Assay (AID 1347143); further: nearly all actives have a fitted effect of over 70% in size; further: potency means the concentration at half of the fitted maximal effect
# Chain of N-terminal Xaa-Pro-Lys N-methyltransferase 1 (Homo sapiens) (Q9BV86 whole entry, looked up): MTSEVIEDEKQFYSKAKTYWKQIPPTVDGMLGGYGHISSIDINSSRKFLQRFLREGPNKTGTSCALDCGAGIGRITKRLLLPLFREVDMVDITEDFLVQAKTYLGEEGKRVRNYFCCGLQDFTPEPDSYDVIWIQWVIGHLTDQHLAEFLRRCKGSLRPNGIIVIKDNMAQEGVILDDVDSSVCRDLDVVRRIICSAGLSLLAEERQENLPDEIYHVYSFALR
# Method in brief: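 Fluorescence read-out (excitation 340nm, emission 450nm) of SAH-derived thiol, measured via SAHH coupling and ThioGlo3, taken immediately and after a 30 min room-temperature reaction, then normalized to the background read. Enzyme: NTMT1 at 125nM; cofactor SAM 100uM in the added reagent.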
# [2] = system: Zika virus NS2B-NS3 protease (unlinked); assay: Optimization of GU AMC qHTS for Zika virus inhibitors: Unlinked NS2B-NS3 protease assay (AID 1347151); further: series mostly up to about 52 µM; nearly all actives have a fitted effect of over 80% in size
# Method in brief: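 Fluorescence gain (340/450 nm) over 15 min at room temperature, ~20% conversion, gave percent inhibition fitted to a 4-parameter Hill equation; enzyme was unlinked NS2B-NS3 (25 nM final), pH 8.0 Tris buffer.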
# [3] = system: Zika virus NS2B-NS3 protease; assay: Primary screen GU AMC qHTS for Zika virus inhibitors (AID 1347154); further: nearly all actives have a fitted effect of over 70% in size
# Method in brief: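 Unlinked Zika NS2B hydrophilic domain/NS3 protease domain noncovalent complex (25 nM final) in 10 mM Tris-HCl pH 8.0, 0.01% Tween 20, with AMC peptide substrate. Fluorescence (ex 340, em 450 nm) change over 15 min, room temperature; percent inhibition fitted to 4-parameter Hill equation.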
# [4] = biological target: Lysine-specific demethylase 5B (Homo sapiens) (UniProt Q9UGL1); assay: Optimization screen for KDM5B Histone Demethylases FDH coupled qHTS against the LOPAC library (AID 1347166)
# Chain of Lysine-specific demethylase 5B (Homo sapiens) (Q9UGL1 whole entry, looked up): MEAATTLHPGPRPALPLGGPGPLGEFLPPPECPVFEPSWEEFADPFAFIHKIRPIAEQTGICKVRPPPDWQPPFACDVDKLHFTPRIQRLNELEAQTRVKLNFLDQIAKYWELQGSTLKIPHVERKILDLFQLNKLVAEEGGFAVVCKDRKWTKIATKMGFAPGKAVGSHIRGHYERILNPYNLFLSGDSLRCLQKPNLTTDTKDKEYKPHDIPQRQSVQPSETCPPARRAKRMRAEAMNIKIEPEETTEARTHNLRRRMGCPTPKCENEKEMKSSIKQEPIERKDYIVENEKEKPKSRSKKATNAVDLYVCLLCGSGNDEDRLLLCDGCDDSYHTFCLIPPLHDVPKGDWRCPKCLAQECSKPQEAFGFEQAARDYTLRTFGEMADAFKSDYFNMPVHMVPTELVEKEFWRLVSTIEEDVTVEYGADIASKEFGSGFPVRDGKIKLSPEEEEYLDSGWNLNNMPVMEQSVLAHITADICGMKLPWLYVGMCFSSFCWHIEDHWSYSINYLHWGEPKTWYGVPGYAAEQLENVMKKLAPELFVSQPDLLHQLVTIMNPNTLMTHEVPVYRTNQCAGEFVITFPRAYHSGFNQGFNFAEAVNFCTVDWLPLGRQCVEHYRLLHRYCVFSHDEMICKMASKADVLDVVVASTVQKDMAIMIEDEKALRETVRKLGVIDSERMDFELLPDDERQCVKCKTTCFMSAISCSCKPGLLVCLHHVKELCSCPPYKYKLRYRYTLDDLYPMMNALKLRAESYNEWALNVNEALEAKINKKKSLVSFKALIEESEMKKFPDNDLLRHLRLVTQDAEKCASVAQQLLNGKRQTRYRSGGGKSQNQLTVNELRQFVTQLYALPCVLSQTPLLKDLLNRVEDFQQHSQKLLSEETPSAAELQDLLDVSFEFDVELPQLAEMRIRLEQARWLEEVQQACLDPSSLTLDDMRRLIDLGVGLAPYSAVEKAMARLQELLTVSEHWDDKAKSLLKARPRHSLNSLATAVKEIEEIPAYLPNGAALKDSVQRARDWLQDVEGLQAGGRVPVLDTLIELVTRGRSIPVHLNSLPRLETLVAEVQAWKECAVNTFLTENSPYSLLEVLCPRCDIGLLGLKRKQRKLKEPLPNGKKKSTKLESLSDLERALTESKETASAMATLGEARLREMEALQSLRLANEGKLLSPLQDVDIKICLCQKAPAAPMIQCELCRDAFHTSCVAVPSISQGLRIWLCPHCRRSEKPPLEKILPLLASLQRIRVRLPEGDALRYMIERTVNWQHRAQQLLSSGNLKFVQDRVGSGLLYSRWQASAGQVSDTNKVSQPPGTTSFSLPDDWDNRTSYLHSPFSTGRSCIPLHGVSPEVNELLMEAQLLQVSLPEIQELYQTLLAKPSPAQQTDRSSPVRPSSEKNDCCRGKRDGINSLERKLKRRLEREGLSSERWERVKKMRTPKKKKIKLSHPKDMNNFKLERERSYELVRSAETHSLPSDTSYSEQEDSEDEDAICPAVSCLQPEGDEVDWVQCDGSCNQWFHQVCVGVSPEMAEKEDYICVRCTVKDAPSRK
# Method in brief: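 KDM5BDeltaAP (200nM final) preincubated 10 min with compound, then 12.5uM H3K4Me3, 25uM a-ketoglutarate, ascorbate, Fe(II), NAD+ and FDH added; 50mM HEPES pH 7.5, 0.01% Tween-20. NADH fluorescence (340/450 nm) change over 30 min, room temperature.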
# [5] = qHTS to identify inhibitors of the type 1 interferon - major histocompatibility complex class I in skeletal muscle: primary screen against the NCATS Pharmaceutical Collection (AID 1347407);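 further: luminescence of HiBiT knocked into endogenous HLA-B as interferon-induced MHC class I level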
# Method in brief: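 Compounds […] were added to CRISPR-engineered HLA-B-HiBiT C25cl48 human myoblasts with 4.0 ng/ml IFN-beta. After 24 hrs at 37 C, cells were lysed and HiBiT luminescence measured.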
# [6] = qHTS to identify inhibitors of the type 1 interferon - major histocompatibility complex class I in skeletal muscle: primary screen against the NCATS LOPAC collection (AID 1347405);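 further: lytic HiBiT luminescence reporting HLA-B protein level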; further: potency means the concentration at half of the fitted maximal effect
# Method in brief: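 Immortalized human C25cl48 myoblasts with HiBiT knocked into endogenous HLA-B*08:01 were stimulated with 4.0 ng/ml IFN-beta and given compounds in a 7-point, 1:4.3 titration from 46 uM final; after 24 hrs, lytic HiBiT luminescence was read.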
# [7] = system: Zika virus NS2B-NS3 protease (linked construct); assay: Confirmatory screen NINDS AMC qHTS for Zika virus inhibitors (AID 1347152); further: top concentration of the series differs between compounds; nearly all actives have a fitted effect of over 70% in size
# Method in brief: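 IC50s from 4-parameter Hill fits of percent inhibition, based on AMC fluorescence gain (340/450 nm) over 15 min with 10 microM Bz-Nle-KRR-AMC. Enzyme: 1 nM linked NS2B-NS3 in Tris-HCl pH 8.0; 15-min compound preincubation.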
# [8] = system: Zika virus NS2B-NS3 protease (unlinked complex); assay: Confirmatory screen GU AMC qHTS for Zika virus inhibitors (AID 1347153); further: nearly all actives have a fitted effect of over 70% in size
# Method in brief: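 Unlinked NS2B-NS3 complex (25 nM) in 10 mM Tris-HCl pH 8.0, 0.01% Tween 20 preincubated 15 min with compound, then 10 microM Bz-Nle-KRR-AMC (Km 18.3 µM). Fluorescence change over 15 min, normalized, Hill-fitted.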
# [9] = Confirmatory screen NINDS Rhodamine qHTS for Zika virus inhibitors (AID 1347161);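 further: purified Zika NS2B-NS3 protease with linked NS2B cofactor domain and Rhodamine110 peptide substrate; series mostly up to about 110 µM; nearly all actives have a fitted effect of over 60% in size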
# Method in brief: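 Single-chain NS2B-NS3 protease, 25 nM, pH 8.0; compounds preincubated 15 min. Activity: Rhodamine110 release from 1.5 microM substrate over 15 min, room temperature, data fitted to 4-parameter Hill.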
# [10] = Vero cells viability qHTS for Zika virus inhibitors (AID 1347167)
# Method in brief: (§1)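 Counter-screen for cytotoxicity of hits from NS2B-NS3 protease qHTS. Overnight-attached cells (2.5 x 10^5 cells/mL, DMEM/4% FBS) were dosed in titration, incubated 24 to 48 hours, then assayed by CellTiter Glo.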
# [11] = HepG2 cells viability qHTS for Zika virus inhibitors (AID 1347168)
# Method in brief: as §1
# [12] = Tertiary RLuc qRT-PCR qHTS assay for Zika virus inhibitors (AID 1347169); further: top concentration of the series differs between compounds; nearly all actives have a fitted effect of over 55% in size
# Method in brief: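 Orthogonal cell-based readout: luminescence measured 1-1.5 hrs after adding live-cell Renilla substrate to Vero cells that had been infected with ZIKV-RLuc (MOI 1-2) post-compound, incubated 48-72 hrs at 37 degrees C.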
structure (smiles),measurement,setting,value
CCCC(C(=O)OCCN(CC)CC)(c1ccccc1)c1ccccc1,Potency,[1],inactive
same,Potency,[2],inactive
same,outcome,[3],inactive
same,Potency,[4],inactive
same,Potency,[5],inactive
CN(C)C(=O)Oc1ccc[n+](C)c1,Potency,[1],inactive
same,Potency,[2],inactive
same,outcome,[3],inactive
same,Potency,[4],inactive
same,Potency,[6],inactive
same,Potency,[5],inactive
NC/C=C/C(=O)O,Potency,[1],inactive
same,Potency,[2],inactive
same,outcome,[3],inactive
same,Potency,[4],inactive
same,Potency,[6],inactive
same,Potency,[5],inactive
C[N+](C)(C)CCOC(N)=O,Potency,[1],inactive
same,Potency,[2],inactive
same,outcome,[3],inactive
same,Potency,[4],inactive
same,Potency,[6],inactive
same,Potency,[5],inactive
CN(C)CC/C=C1\c2ccccc2COc2ccccc21,Potency,[1],inactive
same,Potency,[2],inactive
same,outcome,[3],inactive
same,Potency,[4],inactive
same,Potency,[6],inactive
same,Potency,[5],inactive
CCn1ccnc1CC1COc2ccccc2O1 (configuration not stated),Potency,[1],inactive
same,Potency,[2],inactive
same,outcome,[3],inactive
same,Potency,[4],inactive
same,Potency,[6],inactive
same,Potency,[5],inactive
CCN(CC)CCNC(=O)c1ccc(NC(C)=O)cc1,Potency,[1],inactive
same,Potency,[2],inactive
same,outcome,[3],inactive
same,Potency,[4],inactive
same,Potency,[6],inactive
same,Potency,[5],inactive
CCOC(=O)C1=C(C)NC(C)=C(C(=O)OC)C1c1cccc([N+](=O)[O-])c1 (configuration not stated),Potency,[1],inactive
same,Potency,[2],inactive
same,outcome,[3],inactive
same,Potency,[6],12.6 µM (active)
N[C@@H](COP(=O)(O)O)C(=O)O,Potency,[1],inactive
same,Potency,[2],inactive
same,outcome,[3],inactive
same,Potency,[6],inactive
same,Potency,[5],inactive
CNC1(C)C2CCC(C2)C1(C)C (configuration not stated),Potency,[1],inactive
same,Potency,[2],inactive
same,outcome,[3],inactive
same,Potency,[4],inactive
same,Potency,[6],inactive
same,Potency,[5],inactive
COc1cc(Cc2cnc(N)nc2N)cc(OC)c1OC,Potency,[1],inactive
same,Potency,[2],inactive
same,outcome,[3],inactive
same,Potency,[4],inactive
same,Potency,[6],inactive
same,Potency,[5],inactive
CC(N=C(NC#N)Nc1ccncc1)C(C)(C)C (configuration not stated),Potency,[1],inactive
same,Potency,[2],inactive
same,outcome,[3],inactive
same,Potency,[4],inactive
same,Potency,[6],inactive
same,Potency,[5],inactive
CC(C(=O)O)c1ccc(CC2CCCC2=O)cc1 (configuration not stated),Potency,[1],inactive
same,Potency,[2],inactive
same,outcome,[3],inactive
same,Potency,[4],inactive
same,Potency,[6],inactive
same,Potency,[5],inactive
CC(=O)OC(C)C[N+](C)(C)C (configuration not stated),Potency,[1],inactive
same,Potency,[2],inactive
same,outcome,[3],inactive
same,Potency,[4],inactive
same,Potency,[6],inactive
same,Potency,[5],inactive
O=c1[nH]c(=O)n([C@H]2C[C@H](O)[C@@H](CO)O2)cc1Br,Potency,[1],inactive
same,Potency,[2],inactive
same,outcome,[3],inactive
same,Potency,[4],inactive
same,Potency,[6],inactive
same,Potency,[5],inactive
O=C(O)CP(=O)(O)O,Potency,[1],inactive
same,Potency,[2],inactive
same,outcome,[3],inactive
same,Potency,[4],inactive
same,Potency,[6],inactive
same,Potency,[5],inactive
CCC(=O)c1ccc2c(c1)N(CCCN(C)C)c1ccccc1S2,Potency,[1],39.8 µM (active)
same,Potency,[2],inactive
same,outcome,[3],inactive
same,Potency,[4],inactive
same,Potency,[6],inactive
same,Potency,[5],inactive
FC(F)(F)c1ccccc1-n1ccnc1,Potency,[1],inactive
same,Potency,[2],inactive
same,outcome,[3],inactive
same,Potency,[6],inactive
same,Potency,[5],inactive
CC(C)(C)c1ccc(C(=O)CCCN2CCC(OC(c3ccccc3)c3ccccc3)CC2)cc1,Potency,[1],inactive
same,Potency,[2],inactive
same,Potency,[4],inactive
same,Potency,[5],inactive
C[C@@H](O)[C@H]1C(=O)N2C(C(=O)O)=C(SCCN=CN)C[C@H]12,Potency,[1],inactive
same,Potency,[2],inactive
same,outcome,[3],inactive
same,Potency,[6],inactive
same,Potency,[5],inactive
NS(=O)(=O)c1cc2c(cc1Cl)NC(C1CC3C=CC1C3)NS2(=O)=O (configuration not stated),Potency,[1],inactive
same,Potency,[2],inactive
same,outcome,[3],inactive
same,Potency,[6],inactive
same,Potency,[5],inactive
CN1C(=O)CC[C@H]1c1cccnc1,Potency,[1],inactive
same,outcome,[3],inactive
same,Potency,[4],inactive
same,Potency,[6],inactive
same,Potency,[5],inactive
NC1=NCC2c3ccccc3Cc3ccccc3N12 (configuration not stated),Potency,[1],inactive
same,Potency,[2],inactive
same,outcome,[3],inactive
same,Potency,[6],inactive
same,Potency,[5],inactive
NC(=O)N1c2ccccc2C=Cc2ccccc21,Potency,[1],inactive
same,Potency,[2],inactive
same,outcome,[3],inactive
same,Potency,[6],inactive
same,Potency,[5],inactive
COc1ccc2c(c1OC)C(=O)O[C@@H]2[C@H]1c2c(cc3c(c2OC)OCO3)CCN1C,Potency,[2],inactive
same,outcome,[3],inactive
same,Potency,[4],inactive
same,Potency,[6],inactive
same,Potency,[5],inactive
C[C@]12CCC(=O)C=C1CC[C@@H]1[C@@H]2C(=O)C[C@@]2(C)[C@H]1CC[C@]2(O)C(=O)CO,Potency,[1],inactive
same,Potency,[2],inactive
same,outcome,[3],inactive
same,Potency,[6],inactive
same,Potency,[5],inactive
C(=C\c1ccccc1)/CN1CCN(C(c2ccccc2)c2ccccc2)CC1,Potency,[1],inactive
same,Potency,[2],inactive
same,outcome,[3],inactive
same,Potency,[6],inactive
same,Potency,[5],inactive
CCN1CCc2nc(N)oc2CC1,Potency,[1],56.2 µM (active)
same,outcome,[7],inactive
same,outcome,[8],inactive
same,outcome,[3],inactive
same,Potency,[9],inactive
same,outcome,[10],inactive
same,outcome,[11],inactive
same,outcome,[12],inactive
same,Potency,[6],inactive
same,Potency,[5],inactive
CN1CCN(CC(=O)N2c3ccccc3C(=O)Nc3cccnc32)CC1,Potency,[2],inactive
same,outcome,[3],inactive
same,Potency,[4],inactive
same,Potency,[6],inactive
same,"activity change, negative = inhibition",[5],-1.82% [at 3.83 µM]
